“And” between values parts separate entries of the source, which are not always exact repeats. Equal entries are not always repeated. Inconclusive results are not listed. A call without a number means that no potency is given here. The source made the active and inactive calls. The call rests on the fitted dose curve; in most records, active means well fitted inhibition curve with a large enough effect in the repeat runs; inconclusive means weak or mixed curves, or effect the other way; inactive means no such curve, though single readings can be large or run the other way.
molecular target: Nuclear receptor subfamily 1 group I member 3 (Homo sapiens) (UniProt Q14994); experiment: qHTS assay to identify small molecule antagonists of the constitutive androstane receptor (CAR) signaling pathway (AID 1224838); details: HepG2-CYP2B6-hCAR luciferase, CITCO-stimulated, 24 h; series mostly up to 92.4 µM;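 further: HepG2 cells stably expressing hCAR with CYP2B6 luciferase reporter stimulated by CITCO; nearly all actives have a fitted effect of over 40% in size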
Sequence (Q14994 whole entry, looked up): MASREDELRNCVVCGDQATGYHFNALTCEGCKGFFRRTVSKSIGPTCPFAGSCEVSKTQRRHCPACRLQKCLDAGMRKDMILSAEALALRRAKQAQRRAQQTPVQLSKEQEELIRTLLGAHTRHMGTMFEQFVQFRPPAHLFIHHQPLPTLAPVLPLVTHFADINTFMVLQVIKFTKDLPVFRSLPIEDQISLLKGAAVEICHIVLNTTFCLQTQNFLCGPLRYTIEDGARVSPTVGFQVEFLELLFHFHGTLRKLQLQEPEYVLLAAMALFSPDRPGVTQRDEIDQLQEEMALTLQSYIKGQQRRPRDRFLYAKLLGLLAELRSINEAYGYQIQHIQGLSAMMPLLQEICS
Source text: U.S. Tox21 Program National Center for Advancing Translational Sciences [NCATS] NIH Chemical Genomics Center [NCGC] U.S. Environmental Protection Agency [EPA] National Institutes of Environmental Health Sciences [NIEHS] National Toxicology Program [NTP] U.S. Food and Drug Administration [FDA] Tox21 Assay Overview: The constitutive androstane receptor (CAR) is a nuclear receptor which regulates multiple drug metabolizing enzymes (DMEs) and transporters. Activating CAR will generally increase the transcription and subsequent translation of CYP2B6 and CYP3A4. These two DMEs represent about 50% of the drug metabolizing potential in the body. When CAR is deactivated, the metabolizing potential in the body will decrease, subsequently increasing the toxicity in the body or lowering the therapeutic potential of a pro-drug. Recently, there have also been studies performed indicating CARs role in energy metabolism and cancer therapy. Therefore, inhibiting CARs activity could have a potential effect on diabetes and cancer. Identifying environmental toxins and compounds which modulate CAR, through the use of the Tox21 10K compound collection, will be an important step in determining the toxicity and potential therapeutic effects these factors will have on the human body.
Tox21 Assay Protocol Summary: A double-stable (hCAR and CYP2B6-2.2kb) transfected cell line, derived from human hepatoma (HepG2) cells, was utilized for the duration of the quantitative high-throughput screens. The HepG2-CYP2B6-hCAR cells suspended in DMEM culture medium supplemented with 10% FBS, 5 ug/mL blasticidin, 0.5 mg/mL geneticin, 100 U/mL penicillin and 100 ug/mL streptomycin were dispensed at 2500 cells/4 uL/well in 1536-well white solid bottom plates using a Multidrop Combi. After the assay plates were incubated at 37 C/5% CO2 for 4 hrs, 23 nL of compounds at 15 concentrations (from 5-48 columns) or positive control (from 1 to 4 columns) were transferred to the assay plates using a Pintool station. One uL of CITCO, was added using a Flying Reagent Dispenser to generate a final concentration of 50 nM CITCO inside each well. After a 24 hr incubation period at 37 C/5% CO2, four uL of ONE-Glo reagent was added into the assay plates using a Flying Reagent Dispenser. After a 30 min incubation period at room temperature, the luminescence intensity in the assay plates was measured using a ViewLux plate reader.
Potency means the concentration at half of the fitted maximal effect.

SMILES | Potency
CC(C)OS(C)(=O)=O | inactive
CC(C)(C)c1cc([N+](=O)[O-])cc(C(C)(C)C)c1O | 27.3 µM (active)
OC(c1ccc(Cl)cc1)(c1ccc(Cl)cc1)C(Cl)(Cl)Cl | inactive
CC(=O)Nc1ccc2c(c1)Cc1ccccc1-2 | inactive
CCOCn1c(-c2ccc(Cl)cc2)c(C#N)c(Br)c1C(F)(F)F | 4.86 µM (active)
C[C@]12CC[C@H](O)C[C@H]1CC[C@@H]1[C@@H]2C[C@@H](O)[C@]2(C)[C@@H](C3=CC(=O)OC3)CC[C@]12O | 1.22 µM (active)
C=COCCCl | inactive
C[C@@H]1CC[C@@]2(OC1)O[C@H]1[C@@H](O)[C@H]3[C@@H]4CC[C@H]5C[C@@H](O[C@@H]6O[C@H](CO)[C@H](O[C@@H]7O[C@H](CO)[C@@H](O)[C@H](O[C@@H]8OC[C@@H](O)[C@H](O)[C@H]8O)[C@H]7O[C@@H]7O[C@H](CO)[C@@H](O)[C@H](O[C@@H]8O[C@H](CO)[C@@H](O)[C@H](O)[C@H]8O)[C@H]7O)[C@H](O)[C@H]6O)[C@H](O)C[C@]5(C)[C@H]4CC[C@]3(C)[C@H]1[C@@H]2C | 29 µM (active)
SCc1ccco1 | inactive
Oc1c(Cl)c(Cl)cc(Cl)c1Cl | inactive
CC(C)(C)OO | inactive
CCCSP(=O)(OCC)SCCC | inactive
CN(CCCC(=O)c1cccnc1)N=O | inactive
CCc1nn(C)c(C(=O)NCc2ccc(C(C)(C)C)cc2)c1Cl | inactive
COC12CC[C@@]3(C[C@@H]1C(C)(O)C(C)(C)C)[C@H]1Cc4ccc(O)c5c4[C@@]3(CCN1CC1CC1)[C@H]2O5 (stereo not given in full) | 48.2 µM (active)
C[C@H]1O[C@@H](O[C@H]2[C@@H](O)C[C@H](O[C@H]3[C@@H](O)C[C@H](O[C@H]4CC[C@@]5(C)[C@H](CC[C@@H]6[C@@H]5CC[C@]5(C)[C@@H](C7=CC(=O)OC7)CC[C@]65O)C4)O[C@@H]3C)O[C@@H]2C)C[C@H](O)[C@@H]1O | 77.4 nM (active) and 422 nM (active)
O=c1[nH]c2ccccc2n1CCCN1CCC(n2c(=O)[nH]c3cc(Cl)ccc32)CC1 | inactive
CC(C)CC(C)(c1ccc(O)cc1)c1ccc(O)cc1 | 2.44 µM (active)
CCCCOP(=O)(CCCC)OCCCC | inactive
Clc1ccc(-c2ccc(Cl)c(Cl)c2Cl)c(Cl)c1Cl | inactive

SMILES | Potency
Clc1ccc(Oc2ccccc2)cc1 | inactive
CCN(CC)c1c([N+](=O)[O-])cc(C(F)(F)F)c(N)c1[N+](=O)[O-] | inactive
O=[N+]([O-])c1cc([N+](=O)[O-])c2ccccc2c1 | inactive
O=C(NC(=O)c1c(F)cccc1F)Nc1cc(Cl)c(OC(F)(F)C(F)F)c(Cl)c1 | inactive
CCC(C)(C)C(=O)OC1=C(c2ccc(Cl)cc2Cl)C(=O)OC12CCCCC2 | inactive
NNC(=O)c1ccccc1 | inactive
O=C(CCCN1CCC2(CC1)C(=O)NCN2c1ccccc1)c1ccc(F)cc1 | 7.5 µM (active)
O=S(=O)(c1ccc(Cl)cc1)c1ccc(Cl)cc1 | inactive
CCCCOCN(C(=O)CCl)c1c(CC)cccc1CC | inactive
Fc1ccc(Oc2ccnc3cc(Cl)cc(Cl)c23)cc1 | inactive
Cc1c(Cl)c(=O)oc2cc(OP(=O)(OCCCl)OCCCl)ccc12 | inactive
CC(=O)c1cc(C(C)(C)C)cc2c1CCC2(C)C | inactive
C=CCOC(N)=O | inactive
Nc1ccccc1C(=O)OC/C=C/c1ccccc1 | inactive
ClC1=C(Cl)[C@]2(Cl)[C@H]3[C@H]([C@H]4C=C[C@H]3C4)[C@@]1(Cl)C2(Cl)Cl | inactive
C[As+](C)(C)CC(=O)[O-] | inactive
Cc1cccc(OP(=O)(Oc2cccc(C)c2)Oc2cccc(C)c2)c1 | inactive
O=C(O)COc1nc(Cl)c(Cl)cc1Cl | inactive
C[C@@H]1O[C@@H](O[C@H]2C[C@@H](O)[C@]3(CO)[C@H]4[C@H](O)C[C@]5(C)[C@@H](C6=CC(=O)OC6)CC[C@]5(O)[C@@H]4CC[C@]3(O)C2)[C@H](O)[C@H](O)[C@H]1O | 146 nM (active) and 168 nM (active)
ClC1=C(Cl)[C@]2(Cl)[C@@H]3[C@@H](Cl)[C@@H](Cl)C[C@@H]3[C@@]1(Cl)C2(Cl)Cl | inactive

Source: PubChem BioAssay (Tox21)
